Source: PubChem
Compounds with a hit are over-represented: about 3.2% of the library has one in this group of screens.
bovine MsrA act = activates bovine MsrA enzyme. activation, % at 10.6 µM. 0.3% of 360,000 active. purified bovine MsrA, absorbance read-out; in the data active = activation above about 7.5%
Pemphigus Ab inh = blocks pemphigus antibody binding to human desmoglein-3; binding (percent of control), % at 10 µM; DSG3-coupled beads, scFv-anti-DSG3-GFP binding, flow cytometry; stronger effect = lower value; P32926; 0.48% of 310,000 active;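 active = binding more than 3 SD below its plate's average and above zero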;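 note: hits lower antibody fragment binding to DSG3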
Target sequence (P32926 whole entry, looked up, the tested form may be a part): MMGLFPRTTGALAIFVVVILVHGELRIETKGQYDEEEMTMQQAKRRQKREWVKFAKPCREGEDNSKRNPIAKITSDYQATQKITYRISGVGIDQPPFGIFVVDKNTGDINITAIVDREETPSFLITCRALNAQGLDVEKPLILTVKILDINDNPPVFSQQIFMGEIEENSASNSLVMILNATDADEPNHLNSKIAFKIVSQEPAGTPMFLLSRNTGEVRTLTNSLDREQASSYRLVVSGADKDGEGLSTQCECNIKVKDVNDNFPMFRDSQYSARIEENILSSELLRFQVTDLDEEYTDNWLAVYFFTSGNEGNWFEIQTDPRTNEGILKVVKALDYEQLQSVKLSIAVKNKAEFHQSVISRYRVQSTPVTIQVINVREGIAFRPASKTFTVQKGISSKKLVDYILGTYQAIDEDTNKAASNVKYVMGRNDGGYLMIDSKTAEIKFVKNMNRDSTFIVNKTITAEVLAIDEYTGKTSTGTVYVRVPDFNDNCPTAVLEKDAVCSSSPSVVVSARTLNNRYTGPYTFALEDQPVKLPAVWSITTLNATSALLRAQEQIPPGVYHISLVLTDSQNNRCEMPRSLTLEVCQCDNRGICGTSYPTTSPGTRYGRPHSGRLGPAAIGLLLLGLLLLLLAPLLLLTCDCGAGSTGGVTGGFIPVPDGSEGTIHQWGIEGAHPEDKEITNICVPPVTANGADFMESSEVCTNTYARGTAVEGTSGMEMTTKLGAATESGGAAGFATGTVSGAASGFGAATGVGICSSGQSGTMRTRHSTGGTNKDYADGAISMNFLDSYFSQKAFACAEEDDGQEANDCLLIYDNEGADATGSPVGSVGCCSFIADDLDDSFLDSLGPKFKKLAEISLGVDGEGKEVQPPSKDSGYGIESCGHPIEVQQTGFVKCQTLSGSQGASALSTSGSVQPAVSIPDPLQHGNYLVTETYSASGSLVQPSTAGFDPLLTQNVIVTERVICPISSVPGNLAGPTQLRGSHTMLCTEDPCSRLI
rCAG binder = r(CAG) repeat RNA binding; TO-PRO-1 dye displacement fluorescence; inhibition, % at 3 µM; 1.3% of 370,000 active; AID 651821;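 active = inhibition above the plate cutoff, the mean of all test compounds on that plate plus 3 SD, cut at about 35% in these data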;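 note: higher means more dye released from RNA so lower well fluorescence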
NadD inh = NadD (S. aureus) enzyme inhibition; purified NadD enzyme, colorimetric absorbance read-out; inhibition, % at 20 µM; 0.78% of 360,000 active; AID 602399; in the data active = inhibition above about 26%
DAGLB inh = blocks human DAGLB lipase activity | Q8NCG7 | HEK293T DAGLB membrane lysate, EnzChek fluorogenic substrate | inhibition, % at 5.17 µM | 0.059% of 340,000 active | AID 504411; in the data active = inhibition above about 34%
MsrA inhibitor = bovine MsrA inhibition; purified bovine MsrA, absorbance read-out; inhibition, % at 15.5 µM; 0.75% of 360,000 active; AID 651718; in the data active = inhibition above about 4.5%
rCAG binder conf = r(CAG) RNA repeat binding, confirmation; TO-PRO-1 dye displacement fluorescence; 70% of 4,300 active; AID 652065; shares compounds with rCAG binder; inhibition, % at 3 µM;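 active = inhibition above a per-plate cutoff, the mean inhibition of sample wells plus 3 SD, cut at about 35% in these data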;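 note: loss of TO-PRO-1 fluorescence as compound displaces dye from 1x1 AA loop RNA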
dCAG dye counter = DNA CAG dye complex inhibition counter-screen. shares compounds with rCAG binder. d(CAG) DNA oligo TO-PRO-1 dye displacement, fluorescence. inhibition, % at 3 µM. 94% of 4,300 active. AID 652068;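 active = inhibition above its plate's cutoff, the mean test-well inhibition plus 3 SD, cut at about 4.8% in these data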;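 note: hits displace the dye from DNA and so lower well fluorescence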
DNA CAG DR = DNA CAG dye complex inhibition, dose response counter-screen; AID 686960; shares compounds with rCAG binder; IC50, µM; 20% of 250 active; DNA CAG/GTC duplex TO-PRO-1 dye displacement fluorescence; in the data active = IC50 below about 10 µM
Numbers stand for hits; 0 = inactive; ? = inconclusive; - = no result given.

SMILES	bovine MsrA act	Pemphigus Ab inh	rCAG binder	NadD inh	DAGLB inh	MsrA inhibitor	rCAG binder conf	dCAG dye counter	others
O=C(O)COc1ccc(/C=C2/SC(=S)N(Cc3ccccc3)C2=O)cc1	0	0	75.8	0	0	0	84.8	51.6
NC(c1csc(NC(=O)Nc2ccccc2)n1)C1CCCCC1 (stereo unspecified)	0	-	42	0	-	0	0	4.8
CC(C)[C@H](NC(=O)CC1CCCC1)C(=O)N1CCC[C@H]1C(=O)NCCc1ccccc1Cl	-	-	0	-	-	0	-	-
COc1ccccc1Cc1c(-c2cccc(Br)c2)nc2ccc(Br)cn12	0	-	53.6	0	-	0	0	7.3
CC(=O)N1CCCC(C)(C(=O)N(C)Cc2cccc3ccccc23)C1 (stereo unspecified)	0	-	0	0	-	0	-	-
O=C(CCN1C(=O)/C(=C/c2ccco2)SC1=S)Nc1ccc(O)cc1C(=O)O	0	0	92.9	0	0	0	69.7	26.7	DNA CAG DR=7.29
CCCCCN(CCCCC)C(=O)C(CCC(=O)O)NC(=O)c1ccc(Cl)c(Cl)c1 (stereo unspecified)	0	0	53.7	0	0	0	51.6	11.5
CC(C)C[C@H]1COc2cc(N3CCCC3)ccc2S(=O)(=O)N1C	-	-	0	-	-	-	-	-
Cc1ccc(S(=O)(=O)NC(=O)C2(C)CCN2C(=O)Cc2ccc(-c3ccccc3)cc2)cc1 (stereo unspecified)	0	-	58	0	-	0	53	15
O=c1[nH]cc(S(=O)(=O)N2CCN(c3ccc(F)cc3)CC2)c(=O)[nH]1	0	0	0	0	0	0	-	-
O=C(Nc1ccc(Br)cc1)c1cccc(S(=O)(=O)Nc2ccccn2)c1	0	0	0	0	0	0	-	-
Cc1ccc(NC(=O)Cc2c(C(=O)O)n(C)c3ccccc23)cc1F	0	-	0	0	-	0	-	-
CS(=O)(=O)N[C@@H]1C[C@@H]2O[C@H](CO)CC[C@@H]2O[C@@H]1CCc1ccc(-c2ccccc2F)cc1	-	-	0	-	-	-	-	-
Cc1nn(CCc2nn[nH]n2)c2nc(-c3ccccc3)cc(C(F)(F)F)c12	0	0	44	0	0	0	0	0
CC(C)CCNC(=O)C1CCN(S(=O)(=O)c2ccc3nc4c(c(C(=O)O)c3c2)CCCCC4)CC1	0	0	0	0	0	0	-	-
Cc1ccccc1S(=O)(=O)N1CCCc2nc(-c3ccc(Br)cc3)ccc21	-	-	0	-	-	0	-	-
CC1(C(=O)NS(=O)(=O)c2ccc(C#N)cc2)CCN1C(=O)c1ccccc1CCc1ccccc1 (stereo unspecified)	0	-	48	0	-	0	45	11
CCOC(=O)c1cc2c(=O)n3cccc(C)c3nc2n(Cc2ccco2)c1=NC(=O)c1ccc(C)cc1	0	0	-	0	0	-	-	-
COc1ccc(C(=O)/C=C/c2cccc(OCc3ccccc3)c2)cc1CSCC(=O)O	0	0	60.5	0	0	0	82.8	44.2
CCCC(=O)Nc1c(-c2ccccc2)[nH][nH]c1=O	0	-	0	0	-	0	-	-
O=C(NC1CCC1)c1ccc(C#Cc2cccc(F)c2)cn1	-	-	0	-	-	-	-	-
Cc1ccc(Cc2c(-c3cccc(Br)c3)nc3ccc(Br)cn23)cc1	0	-	37.8	0	-	0	0	9.7
COc1cccc(N=C2NC(=O)/C(=C/c3cc([N+](=O)[O-])ccc3O)S2)c1	0	0	0	0	0	0	-	-
CC(C)(C)c1ccc(C(=O)NCCC(=O)NC2=NCCS2)cc1	0	?	0	0	0	0	-	-
O=C(N/N=C/C=C/c1ccccc1)c1ccc(Br)cc1	0	0	0	0	0	0	-	-
SMILES	bovine MsrA act	Pemphigus Ab inh	rCAG binder	NadD inh	DAGLB inh	MsrA inhibitor	rCAG binder conf	dCAG dye counter	others
COc1ccc(CNC(=O)c2ccc(-c3ccccc3)cc2)cc1	0	0	0	0	0	0	-	-
Cn1c(O)c(/C=N/NC(=O)c2cc3ccccc3cc2O)c2ccccc21	0	0	95	31	0	0	90	75
CNc1ccc(Br)cc(C(=O)/C=C/c2ccc(OC)cc2)c1=O	0	0	42	0	0	0	40	15
C[C@H](c1ccccc1)N1C[C@@H](COCc2ccccc2)Oc2cc(N3CCC[C@H]3CO)ccc2S1(=O)=O	0	-	0	0	-	0	-	-
Cc1cc(/C=N/NC(=O)C(O)(c2ccccc2)c2ccccc2)c(C)n1-c1ccc(C(=O)O)cc1	0	0	35.2	0	0	0	0	11.6
Cc1ccc(NC(=O)c2ccc(N3CCOCC3)c([N+](=O)[O-])c2)cc1S(=O)(=O)N1CCOCC1	0	0	0	0	0	0	-	-
CCc1nc2ccc(C(=O)N3CCCC(C(N)=O)C3)cn2c1N(C)Cc1ccc(OC)cc1 (stereo unspecified)	0	-	0	0	-	0	-	-
CCC(Sc1nc2ccsc2c(=O)n1Cc1ccc(C(=O)O)cc1)C(=O)Nc1ccc(Cl)cc1 (stereo unspecified)	0	0	72	0	0	0	70	34	DNA CAG DR=0
O=C(c1ccccc1)N1CC[C@H]2[C@H](CCCN2Cc2cc(F)cc(F)c2)C1	-	-	0	-	-	-	-	-
Cc1ccc(/C=N/n2c(COc3ccccc3)n[nH]c2=S)cc1	0	0	0	0	0	0	-	-
COc1cccc(C(O)c2ncc(-c3ccccc3)[nH]2)c1 (stereo unspecified)	0	-	0	0	-	0	-	-
NC(c1csc(NC(=O)Nc2cccc(Cl)c2)n1)C1CCCCC1 (stereo unspecified)	0	-	47	0	-	0	0	5.9
COc1ccc(C=Nn2c(-c3ccccc3F)n[nH]c2=S)cc1OCc1ccccc1	-	-	49.6	-	-	-	41.6	10.1
O=C(O)/C(=C\c1cccc(C(F)(F)F)c1)c1ccc(S(=O)(=O)N2CCCC2)s1	0	-	36	0	0	0	0	5.5
Cc1cccc(NS(=O)(=O)c2ccc(NS(=O)(=O)c3cccs3)cc2)c1	0	0	0	0	0	0	-	-
